The text below walks through data of PubChem BioAssay AID1347426 (Functional Genomics Laboratory (NCATS/FGL), 2020).

Screen size: about 31,000 sequences; about 1,400 (4.5%) were called active. Only a selection was taken, and actives are over-represented in it overall. Values without a mark were called inactive.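 How the source made its calls: active means median seed-adjusted z-score above 1 or below -1; inactive means the rest.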

A short description of this assay: Novel Modifiers of Survival Motor Neuron (SMN) Protein: Gene Identification via Genome-wide siRNA Screen.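 Further: luminescence tracks full-length SMN protein made from the SMN2 reporter.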 Conditions: HEK293T SMN2-luciferase reporter, siRNA knockdown, 72 h; actives lie on both sides. The procedure, abridged: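 Each of three siRNAs per gene is reverse-transfected (1 pmol) into reporter HEK293T cells whose luciferase output tracks SMN protein level. After 72 h culture, ONE-Glo luminescence is control-normalized, log10-transformed and MAD-standardized; Common Seed Analysis deprioritizes seed-driven hits.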
In general terms: A reporter such as luciferase makes a cellular process visible.
As to GGCCGAAUUUAUAAAGGAATT against CHI3L1, the median seed-adjusted z-score is 0.145.

Take GCUCCAAAUUGGUUGUAUUTT against PRKAG1: the median seed-adjusted z-score was 0.431.

Regarding GGCUUUUGAGCAUCCCAAUTT against CDK4, the median seed-adjusted z-score was 0.346.

As for GGAUGAUGUACUUCUCUCATT against MLNR, the median seed-adjusted z-score is -0.038.

As to ACAAUAAGCUGGACCUCUATT against TLR9, the median seed-adjusted z-score was -0.0834.

As to GCACGUCACUGUGGUUGUATT against THNSL2, the median seed-adjusted z-score was 0.

For AGUUUAAUCGGAAAGCCUUTT against NANS, the median seed-adjusted z-score was -1.54 (active).

In the case of GCAGCUGUAUAAGUUACUATT against NFKB1, the median seed-adjusted z-score was 0.31.

For CUUCAGUGCUGAUCAGGUATT against NDUFA2, the median seed-adjusted z-score is -0.694.

As for CGAAAACUGAUACACUUGATT against KSR2, the median seed-adjusted z-score was -0.371.

Regarding CAUUUGCGGUUCGGACAAATT against CACNB2, the median seed-adjusted z-score was 0.

As for UGUUGUACCUCUAAUGUCATT against GPR172B, the median seed-adjusted z-score was 0.184.

Take GCAUGGUCUUUCUACUUGUTT against TUBB2A: the median seed-adjusted z-score is 1.03 (active).

With CCAUCGUGGUAGAUCCGUUTT against CBL, the median seed-adjusted z-score was -0.417.

For GAGAUUUGAUGAGAAGAGATT against MMP3, the median seed-adjusted z-score is 0.0592.

In the case of GGACCAGAACCACAAGCAATT against GHSR, the median seed-adjusted z-score was 0.18.

For the sequence GGGCUGUGAUCUUGUCGAATT against AGMAT, the median seed-adjusted z-score is -0.0269.

In the case of UGAAGAUGAUUGUCCUUAUTT against VAMP8, the median seed-adjusted z-score was -0.184.

In the case of CCAACGACGUGGUGCAGAATT against CLDN14, the median seed-adjusted z-score is -0.456.

Turning to CCUUCAUUAAUGAGUCAUATT against ZNF426, the median seed-adjusted z-score is 0.2.

On to GAGCAGAACCGCAUCAUAUTT against UCN, for which the median seed-adjusted z-score was -0.472.

CCUGGAAAGUACUCUAGAATT against PGS1: the median seed-adjusted z-score is 1.36 (active).

With AAGCCUACCAGGUCAAGUATT against EVI5L, the median seed-adjusted z-score was 0.0497.

Consider CCAGCUCUUCUCUACCACATT against PAQR7, for which the median seed-adjusted z-score is -0.0406.

In the case of CAACCAAUAUAGAACUUCATT against RBBP5, the median seed-adjusted z-score is 0.169.

As for GCAUAUGACUUGUAUUCCUTT against TFB2M, the median seed-adjusted z-score was 0.206.

Take CUACGACUUUUCCAAUAUATT against SLC6A4: the median seed-adjusted z-score was 1.43 (active).

Consider CACUAGUUCUAUGACCAUUTT against IMPG1, for which the median seed-adjusted z-score is -0.252.

With CAGAAGUUCUCAGACCUAATT against ZNF721, the median seed-adjusted z-score is 0.404.

Consider GCCUCACAGGUGCAUCAUATT against TSC2, for which the median seed-adjusted z-score was 1.11 (active).

In the case of GCAACGGUGCUUUCCCAGATT against CASKIN1, the median seed-adjusted z-score is 0.555.

Take GAAUUGAAACGAGCUAGAATT against TAF13: the median seed-adjusted z-score is -0.919.

As for CAAUGGUCCAAGUCUAACATT against EEF1E1, the median seed-adjusted z-score is -1.45 (active).

Take GCAGUUUCAGGGUAUGAAATT against LGMN: the median seed-adjusted z-score is 0.391.

Consider GGAUUUGAGGGAAAACGCATT against FMO2, for which the median seed-adjusted z-score is -0.265.

For the sequence GCACGAGCCUUUCUCCAGUTT against RNASE7, the median seed-adjusted z-score is 1.07 (active).

Turning to GCACUAUAUGAAUACGCAATT against AUP1, the median seed-adjusted z-score was 0.305.

Take GCAUGACCCUCGUCACAUATT against THBS1: the median seed-adjusted z-score is -0.847.

Turning to GCAACAUCGUGUUCUUGAATT against GAL3ST1, the median seed-adjusted z-score was 0.263.

Regarding AGACCACCAAGGUUUCUUUTT against KCNH6, the median seed-adjusted z-score is 0.424.

Regarding GGAGCCUAUCAUAACCUUATT against ZNF484, the median seed-adjusted z-score was 0.2.

For the sequence GGCUUUAAGAUCACGCAGATT against SNRPA, the median seed-adjusted z-score was -2.09 (active).

In the case of ACUCAGUGGAGGUCACCAATT against EIF3F, the median seed-adjusted z-score was -0.0214.

As to GGUCAUAGCCUACUGUCUATT against SLC32A1, the median seed-adjusted z-score was -0.251.

Turning to CAGCCUACUUCAUAGCCUATT against GPR50, the median seed-adjusted z-score was -0.0348.

In the case of GUAGCUCAUUUGUAAGGAATT against ZNF578, the median seed-adjusted z-score is -0.808.

Consider AGAUUGAAAUCGACUUUGATT against BRD4, for which the median seed-adjusted z-score is 1.13 (active).

For the sequence GCAUCGACCGGGUUUAUGATT against KARS, the median seed-adjusted z-score was -0.152.

On to CAAGGUAGCUCAGCACUGATT against PEX6, for which the median seed-adjusted z-score is -0.281.

GAGUCUUUAUUGGUAAAGATT against GLRX: the median seed-adjusted z-score is -0.0561.

Consider “CGACUGGAUUAAGCAGUAUTT against ATP6V1C1”, for which the median seed-adjusted z-score was 0.0821.

AGAAUAAGUUCAAACAGGATT against RAB4B: the median seed-adjusted z-score was -0.207.

On to GCCUCUCACAUCUAUGGUATT against ITIH4, for which the median seed-adjusted z-score is 0.64.

For GGGUUGAAGGUGAUCAUCATT against IMMP2L, the median seed-adjusted z-score is 0.919.

For the sequence GCACCCACGUCAUCCCUAATT against GRIN1, the median seed-adjusted z-score was -0.137.

Regarding GGAUACUUCAGGACUAGAATT against PNN, the median seed-adjusted z-score is 1.29 (active).

With CGAGCUGCACGUUCCUAUATT against IRF7, the median seed-adjusted z-score is -0.304.

Turning to GGUUGCUACGGGAACAAUATT against ARSD, the median seed-adjusted z-score is -0.447.

For the sequence CUAUUAGGUUGACCAAUAATT against OSGEPL1, the median seed-adjusted z-score is -0.708.

AGGACCAAAUGUCAAUUUATT against IL1RN: the median seed-adjusted z-score is 0.283.

As for ACAUGGACGUGAAAGGGAATT against WFIKKN2, the median seed-adjusted z-score is -0.353.

In the case of CAAUAGUCCUGAGACCGAATT against MYST3, the median seed-adjusted z-score was -0.49.

With CUCAGAGUGCAGAACCACATT against TRIM15, the median seed-adjusted z-score was 0.292.

As for AACUGGGAAUUGAGAGGUATT against SOX12, the median seed-adjusted z-score was 0.478.

As to GGGUCACACUAUUUCGUGUTT against ARIH1, the median seed-adjusted z-score is -0.443.

For CUGCUACCUCUGACCCAAATT against DTD1, the median seed-adjusted z-score is -1.58 (active).

Consider GUGCUAAAUUUAGCUCAAATT against IL2, for which the median seed-adjusted z-score was 0.0694.

As for GGGUUGGUUUGGGCCUGAATT against SOX12, the median seed-adjusted z-score is 0.478.

Take GAAGGAUUUUGAGCCCGAATT against LETM1: the median seed-adjusted z-score was -0.491.

As for CAAGAGCAAGCAAACCUAATT against OLR1, the median seed-adjusted z-score was 0.

For the sequence GGACCAUUGGUGAUGAGAATT against CD36, the median seed-adjusted z-score is -0.000845.

Regarding GUUUCAUCUGGGUUCGCUATT against SF3B3, the median seed-adjusted z-score is -2.53 (active).

For GAAUUAUGCUACUCGAGAATT against EIF3A, the median seed-adjusted z-score is -0.689.

GUUACGACCUGGAAGAUUATT against SPATA5L1: the median seed-adjusted z-score is 0.252.

In the case of CCAAACGAUUUAUACCUAATT against IPMK, the median seed-adjusted z-score was -0.00138.

With GGUUUGGGAUGGGAAUUGATT against SUPT16H, the median seed-adjusted z-score is 1.2 (active).

Turning to CGAAUCUCAUGUUCAGGAATT against LPA, the median seed-adjusted z-score is -0.321.

Regarding GGAGGAUAGCAGCAGAAGATT against ATP5I, the median seed-adjusted z-score was -0.871.

For AAACAAAACUUGCACUUUATT against RASD1, the median seed-adjusted z-score was 0.674.

Take GGACCGUGUUCUUUACGUATT against NDUFAB1: the median seed-adjusted z-score was -0.282.

With GGAAUUCCUUUAAUGACGATT against RYR3, the median seed-adjusted z-score is 0.

Take ACAUCAACGUGGAACGAGATT against EIF4A1: the median seed-adjusted z-score was -1.05 (active).

For CGUGAUUGACUAUGAGGAATT against GRM6, the median seed-adjusted z-score was -0.0544.

With CAGCUGAUGCGGACCAAGATT against RASSF4, the median seed-adjusted z-score is 0.29.

As for CAGCCUUAAUGGACACGAATT against MFGE8, the median seed-adjusted z-score is 0.0367.

On to CGGCAAUCCUUACGGCUAATT against DSG4, for which the median seed-adjusted z-score was -0.0211.

UUAUCACAGAGCAACCUAATT against NUBPL: the median seed-adjusted z-score is 0.105.

As to GCAUCACGCUCUCGAAGCATT against PTBP1, the median seed-adjusted z-score is 0.578.

Take GAAACGAACUGGGCAGUAUTT against FGF2: the median seed-adjusted z-score was 0.0208.

For the sequence GGAUCAACCGCUGCUUGAATT against HELT, the median seed-adjusted z-score was -0.192.

CAGCCCAAGUGUCGCCUUATT against PAX9: the median seed-adjusted z-score is -1.16 (active).

Consider AAAUCAAGAUUCUUACUGATT against TPM3, for which the median seed-adjusted z-score is 0.111.

Take CGACAUUGGUGACCCUCUUTT against DDOST: the median seed-adjusted z-score is -0.315.

For GGUUAGCUUAUGUUACAUATT against E2F3, the median seed-adjusted z-score is -0.215.

Regarding GCGUGGAAAUUGUACCCGUTT against MBNL3, the median seed-adjusted z-score was -0.189.

As to GAACGAGCUGGAUCCAUUATT against ARSF, the median seed-adjusted z-score was 0.111.

For the sequence GAAGAACUCGAUCAGCUAATT against MYH4, the median seed-adjusted z-score was -1.8 (active).

As to CGCACAGUGCCUAACCCUATT against RAB26, the median seed-adjusted z-score is 0.171.

As to GAAUAUUCUUGCAGAGUUUTT against WFDC5, the median seed-adjusted z-score is 0.

For the sequence GCUCAUGGUUGAUGAUUCUTT against RABGGTA, the median seed-adjusted z-score is -0.0601.

Regarding CCUUGACUGUGGACAACAATT against PURA, the median seed-adjusted z-score was -0.0185.

As for CCUUUACAAAUAACGGAUATT against NHLRC2, the median seed-adjusted z-score was 0.548.

In the case of CCCUAGAUAUGGACGAUGATT against UTP3, the median seed-adjusted z-score is -1.08 (active).

Regarding GGAAAGCUCUUCGUCUGGATT against IFIT5, the median seed-adjusted z-score is 0.

With CUGGAUAAGUGUUUCGAAATT against AP3S2, the median seed-adjusted z-score was 0.521.

As for GCAUAGAAGGCUUCACGAATT against PLCH1, the median seed-adjusted z-score was -0.00634.

On to GGGAGAACGUGACCAUCUATT against ICAM5, for which the median seed-adjusted z-score was -1 (active).

Take GAUGAUUCAGGUAAAAUAATT against CETN3: the median seed-adjusted z-score was -0.0815.
